Test results from the supplement of paper PMC6897291.

How the values were obtained:
RIVA [1] = experiment: growth inhibition by drug alone (1 - RLU/untreated control) (fraction); higher = stronger inhibition; conditions: 177Lu-lilotomab satetraxetan 0 ug/ml
In short: (§1)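 Growth inhibition was calculated from RealTime-Glo RLU against untreated no-drug wells. Values equal 1 − RLU/mean of 48 untreated no-drug wells per plate, read daily from day 3 after 1 h at 37°C. RIVA and U-2932 cells, with or without 18 h pretreatment by a radiolabelled anti-CD37 antibody conjugate (~600 MBq/mg; 0.5 µg/ml RIVA, 1 µg/ml U-2932), were washed and plated at 3,000 cells/well on compound-printed plates at 10/100 nM (RIVA) or 10/1,000 nM (U-2932).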

U-2932 = experiment: growth inhibition by drug plus 177Lu-lilotomab satetraxetan (1 - RLU/untreated control) (fraction); higher = stronger inhibition; conditions: 177Lu-lilotomab satetraxetan 1 ug/ml
In short: as §1

RIVA [2] = experiment: as above; conditions: 177Lu-lilotomab satetraxetan 0.5 ug/ml
In short: as §1

Row | Structure (SMILES) | growth inhibition by drug alone (RIVA [1]; 10 nM, time (day): 3) | growth inhibition by drug alone (RIVA [1]; 10 nM, time (day): 4) | growth inhibition by drug alone (RIVA [1]; 10 nM, time (day): 5) | growth inhibition by drug alone (RIVA [1]; 10 nM, time (day): 6) | growth inhibition by drug alone (RIVA [1]; 100 nM, time (day): 3) | growth inhibition by drug alone (RIVA [1]; 100 nM, time (day): 4) | growth inhibition by drug alone (RIVA [1]; 100 nM, time (day): 5) | growth inhibition by drug alone (RIVA [1]; 100 nM, time (day): 6) | growth inhibition by drug plus 177Lu-lilotomab satetraxetan (U-2932; 10 nM, time (day): 3) | growth inhibition by drug plus 177Lu-lilotomab satetraxetan (U-2932; 10 nM, time (day): 4) | growth inhibition by drug plus 177Lu-lilotomab satetraxetan (U-2932; 10 nM, time (day): 5) | growth inhibition by drug plus 177Lu-lilotomab satetraxetan (U-2932; 10 nM, time (day): 6) | growth inhibition by drug plus 177Lu-lilotomab satetraxetan (U-2932; 1000 nM, time (day): 3) | growth inhibition by drug plus 177Lu-lilotomab satetraxetan (U-2932; 1000 nM, time (day): 4) | growth inhibition by drug plus 177Lu-lilotomab satetraxetan (U-2932; 1000 nM, time (day): 5) | growth inhibition by drug plus 177Lu-lilotomab satetraxetan (U-2932; 1000 nM, time (day): 6) | growth inhibition by drug plus 177Lu-lilotomab satetraxetan (RIVA [2]; 10 nM, time (day): 3) | growth inhibition by drug plus 177Lu-lilotomab satetraxetan (RIVA [2]; 10 nM, time (day): 4) | growth inhibition by drug plus 177Lu-lilotomab satetraxetan (RIVA [2]; 10 nM, time (day): 5) | growth inhibition by drug plus 177Lu-lilotomab satetraxetan (RIVA [2]; 10 nM, time (day): 6) | growth inhibition by drug plus 177Lu-lilotomab satetraxetan (RIVA [2]; 100 nM, time (day): 3) | growth inhibition by drug plus 177Lu-lilotomab satetraxetan (RIVA [2]; 100 nM, time (day): 4) | growth inhibition by drug plus 177Lu-lilotomab satetraxetan (RIVA [2]; 100 nM, time (day): 5) | growth inhibition by drug plus 177Lu-lilotomab satetraxetan (RIVA [2]; 100 nM, time (day): 6)
1 | CCCCCCCc1ccc(CCc2cccc(O)c2C(=O)O)cc1 | -0.000498 | -0.0468 | -0.0726 | -0.153 | -0.176 | -0.164 | -0.186 | -0.241 | -0.0136 | 0.0406 | 0.0811 | 0.11 | 0.0189 | 0.0723 | 0.084 | 0.179 | 0.588 | 0.59 | 0.619 | 0.624 | 0.545 | 0.607 | 0.62 | 0.624
2 | CC(C)C[C@H](NC(=O)CNC(=O)c1cc(Cl)ccc1Cl)B1OC(=O)C(CC(=O)O)(CC(=O)O)O1 | -0.0185 | 0.0392 | -0.0726 | -0.362 | 0.319 | 0.4 | 0.359 | 0.21 | 0.0116 | 0.0804 | 0.149 | 0.155 | 0.984 | 0.985 | 0.986 | 0.988 | 0.542 | 0.596 | 0.606 | 0.609 | 0.64 | 0.701 | 0.698 | 0.645
3 | CN(C)c1nc(N(C)C)nc(N(C)C)n1 [Altretamine (Hexalen)] | -0.25 | -0.257 | -0.29 | -0.318 | -0.545 | -0.424 | -0.488 | -0.694 | -0.146 | -0.0735 | -0.0141 | -0.0604 | -0.101 | -0.0503 | 0.00142 | 0.121 | 0.349 | 0.469 | 0.481 | 0.485 | 0.239 | 0.318 | 0.312 | 0.332
4 | O=C(O)C1(C(=O)O)CCC1.[NH2-].[NH2-].[Pt+2] [Carboplatin] | -0.0898 | -0.143 | -0.162 | -0.249 | -0.121 | -0.164 | -0.182 | -0.229 | -0.0315 | 0.0327 | 0.0748 | 0.141 | 0.0161 | 0.0456 | 0.0793 | 0.221 | 0.458 | 0.519 | 0.538 | 0.54 | 0.528 | 0.554 | 0.565 | 0.569
5 | N#CCNC(=O)c1ccc(-c2ccnc(Nc3ccc(N4CCOCC4)cc3)n2)cc1 | -0.164 | -0.233 | -0.267 | -0.364 | -0.378 | -0.377 | -0.416 | -0.56 | -0.0778 | -0.021 | 0.0189 | 0.13 | 0.143 | 0.174 | 0.206 | 0.384 | 0.481 | 0.53 | 0.555 | 0.562 | 0.347 | 0.434 | 0.447 | 0.446
